# Assay outcomes as filed in PubChem.
# Most compounds without a hit are left out; they make up all but 12% or so of the library.
# Shiga inhibitor: A qHTS for Small Molecule Inhibitors of Shiga Toxin. Vero cells, Shiga toxin protein synthesis inhibition reporter. inhibition, % at 38.7 µM. 290,000 compounds, 9.2% hits; in the data active = inhibition mostly above about 28%, no sharp cut-off; inactive = mostly below about 43%
# Sm TGR block: qHTS Assay for the Inhibitors of Schistosoma Mansoni Peroxiredoxins; AID 485364, 2010; Potency, µM (top dose mostly 114 µM), actives largely listed as inhibitors; Schistosoma mansoni thioredoxin glutathione reductase (TGR), Q962Y6; purified TGR, DTNB reduction, TNB absorbance 405 nm; 360,000 compounds, 3% hits; active = well fitted inhibition curve with a large enough effect; inconclusive = small, poorly fitted or top-dose-only effect; inactive = no such curve, though single readings can be large or run the other way; also: nearly all actives have a fitted effect of over 60% in size
#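 First, TGR (20 nM dispensed) and NADPH were mixed with compound. Second, a 15 min room-temperature incubation followed. Third, further NADPH and then DTNB were added to start the reaction. Finally, TNB absorbance was monitored kinetically.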
# CHX counter: Cycloheximide Counterscreen for Small Molecule Inhibitors of Shiga Toxin; cell reporter, cycloheximide protein synthesis inhibition counterscreen; max response, %; 300,000 compounds, 12% hits; in the data active = max response mostly above about 13%, no sharp cut-off; inactive = mostly below about 14%; also: read at 38.3 µM for the half of the compounds with a filed dose
# FMDV antiviral: High Throughput Screening for Foot and Mouth Disease Virus Antivirals | FMDV antiviral cell-based qHTS | Potency, µM (top dose mostly 57.9 µM), hits mostly inhibitors | 410,000 compounds, 1.2% hits | AID 1159524, 2015; calls by dose curve; tested in HEK293T cells; also: read-out not given here; nearly all actives have a fitted effect of over 45% in size
# A number is an active result; 0 = inactive; ? = inconclusive; - = no result given; + = active, no number.
SMILES,Shiga inhibitor,Sm TGR block,CHX counter,FMDV antiviral
CCNC(=O)COc1ccc(-c2ccccc2)cc1,59.7,0,47.1,0
COc1ccc(CNC(=O)C/C(C)=N/NC(=O)C23CC4CC(CC(C4)C2)C3)cc1,53,0,29,0
Cc1ccc(-c2cn3cccnc3n2)cc1NC(=O)Nc1ccc(F)cc1,-,0,-,0
O=C(Nc1nccs1)c1cccc(NC(=O)C(F)(F)F)c1,73.5,0,17.9,0
Nc1sccc1C(=O)c1ccc(Cl)cc1,0,0,24,0
CC(Cc1cccs1)NC(=O)Nc1ccc([N+](=O)[O-])cc1 (stereo not given),73,0,30,0
Cc1ccc(C=Nc2cccnc2N)cc1,13,0,19,0
CCCc1nn2c(=O)cc(COc3ccc(/C=C(\C#N)C(=O)Nc4ccccc4)cc3)nc2s1,-,0,-,0
COc1ccc(CNC(=O)c2ccc3c(c2)N(C)CCS3)cc1,0,0,+,0
COc1cc(/C=C/c2ccc3cccc(O)c3n2)cc(Br)c1OC,164,0,78,0
CC(C)=CCC/C(C)=C/COc1c2ccoc2cc2oc(=O)ccc12,0,-,0,-
CCOC(=O)COc1ccccc1C1Nc2ccccc2C(=O)N1c1cccc(Cl)c1 (stereo not given),66.2,0,36.4,-
CN(C)c1ccc(C(=O)OCc2ccccc2)cc1,0,0,35,0
CN(C(=O)CSc1nnc(-c2ccc([N+](=O)[O-])cc2)o1)c1ccccc1,-,0,-,0
CC(Sc1nnnn1C)C(=O)Nc1ccc2c(c1)OCCO2 (stereo not given),114.9,0,29.2,0
Cc1ccc(-c2onc3ccc(Br)cc23)cc1,0,0,0,0
O=C(COC(=O)c1ccc(Cl)cc1)NCC1CCCCC1,-,-,-,0
CCc1noc(C)c1C(=O)Nc1nc(-c2ccc(NC(C)=O)cc2)cs1,-,0,-,22µM
Cc1cc(C(=O)COC(=O)c2cc(Cl)ccc2N)c(C)n1Cc1ccco1,119,0,91,0
CC1(C)CC(=O)C2=C(C1)N(c1cccc(O)c1)C1=C(C2)C(=O)CC(C)(C)C1,0,32µM,0,0
O=C(O)C1=NOC(CNc2ncc(C(F)(F)F)cc2Cl)C1 (stereo not given),0,-,0,0
CCc1ccc(-c2cc(N)n(-c3ccccc3)n2)cc1,154,0,33,0
O=C(COC(=O)/C=C/c1cccc(Br)c1)NC1CCCCC1,-,0,-,0
COc1ccc(O)c(C2Nc3ccccc3-n3c(-c4ccccc4)c4c(=O)n(C)c(=O)n(C)c4c32)c1 (stereo not given),-,0,-,39.8µM
COc1ccc(C(=O)NCCn2ccc3ccccc32)cc1,0,0,13,0
SMILES,Shiga inhibitor,Sm TGR block,CHX counter,FMDV antiviral
N/C(=N\OC(=O)c1ccc(Cl)c([N+](=O)[O-])c1)c1ccccn1,140.9,0,72.3,0
CN(C)/C=C(\C#N)C(=O)Nc1ccc(F)c(Cl)c1,52.2,0,24.0,0
COc1cccc(CNn2c(-c3cccc(C)c3)nc3ccccc3c2=O)c1,0,0,19,-
COc1cc(/C=N/N2CCN(c3ccccc3OC)CC2)ccc1OC(C)=O,-,0,18.5,0
COc1ccc(OCc2cc(C(=O)N3CCN(C4CCCC4)CC3)no2)c(Cl)c1,77,0,42,0
Cc1ccc(-c2cc[n+](Cc3ccccc3)cc2)cc1,0,0,0,?
Cc1ccc2c(=O)c(C(=O)c3cccc(Cl)c3)cn(CC(=O)Nc3ccc4c(c3)OCCO4)c2n1,-,0,-,0
COCCNC(=O)c1cccc(OC2CCN(Cc3ccc(C(=O)OC)cc3)CC2)c1,0,0,0,0
COc1cccc(Cn2c(NCc3ccc(C)cc3)nc3c2c(=O)n(C)c(=O)n3C)c1,-,0,-,0
COc1ccc2c(c1)CC(NC(=O)Nc1ccc(Br)c(C)c1)CO2 (stereo not given),-,0,-,0
CCOC(=O)C1(CCOc2ccccc2)CCN(Cc2cc(OC)ccc2OC)CC1,0,0,0,?
O=C(O)/C=C/c1ccc(-c2cccc(C(F)(F)F)c2)o1,0,0,0,0
COc1ccc(/C=C/C(=O)Oc2ccc(/C=N/NC(=O)c3ccncc3)cc2)cc1,0,0,0,0
O=C(OCCN1CCOCC1)c1cccc(F)c1,0,0,0,0
COc1ccc(/C=C/c2nc(-c3ccccc3)cc(=O)[nH]2)cc1,0,0,0,0
S=c1[nH]ncn1/N=C/c1ccc(N2CCOCC2)cc1,32,0,26,0
CCNC(=S)Nc1ccc(Cl)cc1,0,?,0,0
COC(=O)c1ccc2c(c1)C(C)(C)C(/C=C/c1ccc(O)cc1)=[N+]2C,0,0,0,10µM
Cc1ccc(C(=O)N(Cc2ccc(N(C)C)cc2)CC2CCCO2)cc1 (stereo not given),-,0,-,0
O=C1/C(=C\Nc2ccc(Cl)cc2)CCN1c1ncccn1,88.9,15.8µM,23.0,0
Cc1cccc(N(C)S(=O)(=O)c2nnc(NC(=O)C(C)(C)C)s2)c1,-,0,-,0
Cc1occc1-c1nnc(SCC(=O)Nc2nc(C(C)(C)C)cs2)o1,49.6,0,27.4,0
Cc1sc2ncnc(NCc3ccco3)c2c1C,0,0,0,?
O=[N+]([O-])c1cc(-c2nc(-c3ccncc3)no2)cc([N+](=O)[O-])c1,0,0,0,0
O=C(O)c1cc(-c2ccc(C(F)(F)F)cc2)nc2n[nH]c(-c3ccccc3)c12,-,0,-,0
SMILES,Shiga inhibitor,Sm TGR block,CHX counter,FMDV antiviral
O=C(c1cc2ccccc2o1)N1CCCCCC1,62,0,46,0
Cc1ccc(NC(=O)c2sc3ccccc3c2Cl)cc1,-,0,-,0
COc1ccc(S(=O)(=O)CCC(=O)NCCc2ccc(S(N)(=O)=O)cc2)cc1,0,40µM,0,0
Cc1ccc(N2C(=O)C(CC(=O)Nc3cccc(F)c3)N(C3CC3)C2=O)cc1 (stereo not given),0,50µM,18,0
O=C(/C=C/Nc1ccc(S(=O)(=O)Nc2ncccn2)cc1)c1ccc2ccccc2c1,0,0,0,0
Cn1ccc(C(=O)OCC(=O)c2ccccc2)n1,0,0,17,0
COc1ccc(NC2SC(=O)N(C)C2=O)cc1 (stereo not given),49.4,0,0,0
CCCCSc1ncc(C(=O)OCC)c(N)n1,68,0,46,0
O=C(Nc1ccc(CN2CCOCC2)cc1)c1cc(Br)ccc1Cl,0,0,0,0
CC(=O)C1=C(c2ccc(Br)cc2)N(C(C)=O)n2c(nnc2C2CCCCC2)S1,-,0,-,0
Cc1cccc(N2C(=O)N(CC(=O)C(C)(C)C)c3ccccc3S2(=O)=O)c1C,-,0,-,0
COc1ccc(S(=O)(=O)N2CCC(C(=O)N3CCc4ccccc4C3)CC2)cc1Cl,0,0,28,-
COc1ccc(S(=O)(=O)N2CCCC(C(=O)N3CCN(c4ccccc4)CC3)C2)cc1Cl (stereo not given),0,0,0,35µM
CCCOC(=O)Nc1ccc(C(N)=O)cc1,0,0,24,0
